Reference: PubChem BioAssay AID1626 (SRMLSC, 2009)
Several values for one entry are separate records, joined by “and”; a condition that tells them apart may be missing. Equal entries are not always repeated. About 2,000 (0.91%) of roughly 220,000 compounds were called active. Inconclusive results (about 2%) are left out. These entries were drawn from the full list. Entries with a potency or affinity are not part of this list. A number with no mark means an inactive call. Cut-off read from the data, not from the text of the source: inconclusive = inhibition above about 80% without an active follow-up result; inactive = below that; test concentration not stated here.

Experiment: M. tuberculosis H37Rv growth inhibitors, H37Rv strain (AID 1626);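 note: bacteria incubated seven days before Alamar blue readout; 0% = bacteria only wells and 100% = bacteria with antibiotic wells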
Details: active compounds read high, concentration not given here

Structure (SMILES)	inhibition
Cc1cc(Nc2ccccc2)n(-c2ccccc2)n1	1.16%
Cc1ccc(C)c(C(=O)Nc2cc(C)nn2-c2nc(C)cc(C)n2)c1	22%
CNc1cc(C)nc(-n2nc(C)cc2C)n1	13%
CC(=O)Nc1cc(C)nn1-c1nc(C)cc(C)n1	3.43%
COc1ccc(Nc2cc(C)nc(N3CCOCC3)n2)cc1	10.4%
Cc1cc(Nc2ccccc2)n(-c2ccc(Br)cc2)n1	-7.48%
O=C(c1ccc(Cl)nc1)N1CCN(S(=O)(=O)c2ccc(Cl)cc2)CC1	5.1%
Cc1ccc(/C=C(/C#N)C(=O)NC(C)c2ccccc2)o1 (centres undefined)	5.5%
CCCC(c1nnnn1C(C)(C)CC)N1CCN(C2CCCC2)CC1 (centres undefined)	3.73%
CC(=O)Nc1ccccc1C(=O)C(=O)Nc1ccc(C(=O)N2CCOCC2)cc1	-0.85%
Cc1ccc(C2C(C(=O)c3sc(C)nc3C)=C(O)C(=O)N2CCN(C)C)o1 (centres undefined)	-6.12%
COc1ccc(S(=O)(=O)Nc2ccc(N3CCOCC3)cc2)cc1[N+](=O)[O-]	-1.81%
COC(CNc1cc(=O)oc2ccccc12)OC	3.54%
O=C(COC(=O)CC1CC2CCC1C2)Nc1c(F)cccc1F (centres undefined)	-6.22%
CCCCNc1ccc(C(=O)OCCN(C)C)cc1	5.64%
CCCCOC(=O)c1ccc(NC(=O)c2c(OC)cccc2OC)cc1	-7.36%
CCCCOC(=O)c1ccc(NC(C)=O)cc1	58.3%
CCCCOC(=O)c1ccc(NC(=O)C(=O)NCc2ccco2)cc1	5.24%
CCN(CC)CCNC(=O)c1ccc(NC(C)=O)cc1	-2.03% and 6.46%
CCOC(=O)c1ccc(NC(=O)C(=O)NCCc2ccc(OC)cc2)cc1	2.35%
CCN(CC)CCNC(=O)C(=O)Nc1ccc(C(=O)OC)cc1	0.58%
CCOC(=O)c1ccc(NC(=S)NCc2cccnc2)cc1	-9.64%
CCOc1cc(CNc2ccc(N(C)C)cc2)cc(Br)c1OCC(=O)NC(C)(C)C	13.9%
O=C(Cn1nnc2ccccc21)OCc1ccccc1	3.11%
CC(C(=O)Nc1ccc(C(=O)O)cc1)N1C(=O)c2ccccc2C1=O (centres undefined)	2.02%

Structure (SMILES)	inhibition
CC1C(=O)NN=C1C(=O)N/N=C/c1ccco1 (centres undefined)	4.15%
N/C(CN1CCCC1=O)=N\OC(=O)c1ccccc1Cl	-4.21%
CC(C)(C)C(=O)Nc1ccc(N=Nc2ccccc2)cc1	1.74%
COc1ccc(C2=NOC(C)(c3nnc(-c4ccncc4)o3)C2)cc1 (centres undefined)	3.27%
O=C(c1csc2c1CCCC2)N1CCCCC1	-7.91%
Cc1ccc2c(c1)NC(=O)C(CC(=O)NCCCN1CCc3ccccc3C1)O2 (centres undefined)	-7.1%
Cc1cc(=O)oc2cc(OC(=O)c3ccccc3)ccc12	70%
COCCOC(=O)c1c(C)oc2ccc(OCc3ccccc3)cc12	0.54%
COCCOC(=O)c1c(C)oc2ccc(OC(=O)c3c(OC)cccc3OC)cc12	9.56%
COCCOC(=O)c1c(C)oc2ccc(OC(=O)N(C)C)cc12	-0.97%
COCCOC(=O)c1c(C)oc2ccc(OS(C)(=O)=O)cc12	10.4%
CC(=O)Oc1ccc2c(C)cc(=O)oc2c1	74.8%
COc1ccccc1N(CC(=O)NCc1ccccc1)C(=O)CCC(=O)Nc1cc(C)ccn1	-0.58%
Clc1cccc(-c2nnc(-c3ccccc3)o2)c1	10.9%
N#CCC(=O)Nc1ccc(C(=O)NCc2ccccn2)cc1	-2.46%
CCC(=O)c1cc(F)c(N2CCN(S(=O)(=O)c3ccc(C)cc3)CC2)cc1C	4.53%
O=C(CN1C(=O)CCSc2ccccc21)N1CCC2(CC1)OCCO2	-1.04%
CCc1nnc(NC(=O)CSc2nnc(COc3ccccc3)n2Cc2ccccc2)s1	-6.06%
O=C(NCc1ccccc1)c1c[nH]c2cc3c(cc2c1=O)OCCO3	-8.63%
CC(c1ccccc1C(O)(c1ccccc1)c1ccccc1)N(C)C (centres undefined)	12.7%
CC(c1ccccc1C(O)c1ccccc1)N(C)C (centres undefined)	-3.64%
COc1ccc(CNC(=O)CCn2c(=O)[nH]c3ccccc3c2=O)cc1	-0.21%
CCn1c(C2CCN(S(=O)(=O)c3ccc(OC)cc3)CC2)n[nH]c1=S	2.92%
Cc1[nH]nc2c1C(c1ccc(Cl)cc1)C(C#N)=C(N)O2 (centres undefined)	-11.2%
Cc1[nH]nc2c1C(c1ccc(-c3ccccc3C#N)o1)C(C#N)=C(N)O2 (centres undefined)	-1.71%

Structure (SMILES)	inhibition
Cc1[nH]nc2c1C(c1ccco1)C(C#N)=C(N)O2 (centres undefined)	5.49%
Cc1ccc(C2C(C#N)=C(N)Oc3n[nH]c(C)c32)cc1 (centres undefined)	-5.8%
O=C1CCC(c2ccccc2)=NN1	-7.26%
CC(C)=C1C2CCC1C1C(=O)N(c3ccc(C)c(C)c3)C(=O)C21 (centres undefined)	2.47%
Cn1cc(Br)c(C(=O)NC(=S)Nc2ccc(S(N)(=O)=O)cc2)n1	-5.09%
Cc1cc(C(=O)Nc2cccnc2Cl)on1	-0.41%
Cc1occc1-c1nnc(SCC(=O)Nc2nccs2)n1CCc1ccccc1	1.51%
COCC(=O)Nc1nc(-c2ccc([N+](=O)[O-])cc2)cs1	0.01%
CC(=O)Nc1nc(-c2ccc([N+](=O)[O-])cc2)cs1	-3.92%
Cc1csc(NC(=O)c2ccc(C(=O)Nc3nc(C)cs3)cc2)n1	-5.15%
Cc1csc(NC(=O)c2ccc(C)c([N+](=O)[O-])c2)n1	3.94%
CC(=O)Nc1nc(-c2cccs2)cs1	-6.43%
COc1ccc(CC(=O)Nc2nc(-c3cccc([N+](=O)[O-])c3)cs2)cc1	1.75%
Cc1cc(NS(=O)(=O)c2ccc(NC(=O)NC(C)(C(F)(F)F)C(F)(F)F)cc2)no1	3.8%
CCN1CCN(C(=O)CCNC(=O)Cn2ccc3ccccc3c2=O)CC1	-4.7%
O=C(O)c1ccc(Cn2cnc3scc(-c4ccccc4)c3c2=O)cc1	1.45%
CCc1cccc2c(C(=O)CSc3nnc(-c4ccoc4C)n3C)c[nH]c12	-9.96%
Cc1ccc2nc3c(cc2c1)CC1(C(=O)N(C)C(=O)N(C)C1=O)C1COCCN31 (centres undefined)	15.8%
Cc1ccc(-n2c(=S)[nH]c3[nH]ncc3c2=O)cc1	1.01%
O=C1Nc2cc(C(=O)N3CCc4ccccc4C3)ccc2S/C1=C\c1ccccc1	27.6%
COc1ccc(/C=C2\Sc3ccc(C(=O)N4CCc5ccccc5C4)cc3N(C)C2=O)cc1	23.7%
CCCCSc1nc2ccc(Nc3nc(N4CCOCC4)nc(N4CCOCC4)n3)cc2s1	7.41%
COCc1cc(=O)n2[nH]c(SCc3ccccc3)nc2n1	-0.4%
CC(C)COc1ncnc2c1sc1nc3c(cc12)COC(C)(C)C3	-12.6%
Cc1nn2c(NCc3ccccn3)cc(C(C)C)nc2c1-c1ccccc1	99.8%

Structure (SMILES)	inhibition
Cc1cc(NCCN2CCOCC2)n2nc(C)c(-c3ccccc3)c2n1	2.31%
Cc1cc(NCCCN2CCOCC2)n2nc(C)c(-c3ccccc3)c2n1	1.95%
Cc1nn2c(N3CCCC3)cc(C(C)C)nc2c1-c1ccccc1	-3.85%
CCCc1cc(N2CCCC2)n2nc(C)c(-c3ccccc3)c2n1	-0.95%
CC(=O)Nc1ccc(Nc2cc(C)nc3c(-c4ccc(Cl)cc4)c(C)nn23)cc1	21.5%
Cc1cc(Nc2ccccc2)n2nc(C)c(-c3ccccc3)c2n1	3.74%
Cc1nn2c(NCc3ccccn3)cc(C(C)(C)C)nc2c1-c1ccccc1	68.6%
NC(=S)Nc1cccc(F)c1	-6.55%
Cc1ccc(CNC(=O)Nc2cccc(C)c2)cc1	-0.4%
CCC(Sc1ccccn1)C(=O)Nc1nnc(C)s1 (centres undefined)	22%
O=C(Nc1ccc2c(c1)OCO2)c1nn(-c2ccccc2)c(=O)c2ccccc12	-10.6%
Cc1nc2ncccn2c1-c1csc(Nc2ccc(O)cc2)n1	1.06%
Cc1ccc(Nc2nc(-c3c(C)nc4ncccn34)cs2)cc1	6.26%
O=C(Nc1cccc(Cl)c1)OCc1cn(-c2ccccc2)nn1	-9.19%
Cc1ccc(CN2CCN(/N=C/c3cc(Br)ccc3O)CC2)cc1	2.82%
COc1ccc(CCNC(=O)CN(CCc2ccccc2)S(C)(=O)=O)cc1OC	5.24%
CCCN(CCC)C(=O)CSc1nc2c(sc(=S)n2-c2ccc(OCC)cc2)c(=O)[nH]1	6.22%
O=C(Nc1ccccc1C(=O)NCc1ccccc1)c1ccccc1	-4.15%
O=C(O)CCC(=O)Nc1ccccc1C(=O)NCc1ccccc1	-4.2%
O=C(NCc1cccc(CNC(=O)c2ccco2)c1)c1ccco1	-1.79%
N/C(Cc1ccccc1Sc1ccccc1)=N\O	-3.65%
COc1ccc(-c2csc(-c3cccs3)n2)c(OC)c1	6.31%
COc1ccc(-c2noc(-c3cccs3)n2)cc1OC	10.1%
O=C(CN1C(=O)NC2NC(=O)NC21)NN=C1CCCC1 (centres undefined)	-3.27%
